Values without a mark were called inactive. Records with an inconclusive call do not appear. Calls of active or inactive are those of the source. Unless noted, the call rests on the fitted dose curve; in most records, active means well fitted cell-killing curve with a large enough effect in the repeat runs; inconclusive means weak or mixed curves, or effect the other way; inactive means flat fitted curve, though single readings scatter.
Test system: not listed separately
Assay: qHTS assay to identify small molecule agonists of the TGF-beta/Smad signaling pathway - cell viability counter screen (AID 1346829); further: top concentration of the series differs between compounds; nearly all actives have a fitted effect of over 45% in size
Details: SBE-bla HEK293T viability, CellTiter-Glo luminescence, 5 h; series mostly up to 76.8 µM; activity change, negative = cytotoxicity: at the top concentration
Method in brief: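 Luminescence from CellTiter-Glo, read after a 30 min room-temperature incubation, gives cell viability of SBE-bla HEK 293T cells treated 5 hr with compounds at 37 C.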
On the % scale 0 is the no-effect control and ±100 the full control effect.

SMILES	activity change, negative = cytotoxicity	Potency
O=C(Cl)OCCOCCOC(=O)Cl	-2.92%	
COc1ccc(C(O)(c2cncnc2)C2CC2)cc1 (stereo unspecified)	-6.07%	
CC(=O)OC(c1ccccc1)C(Cl)(Cl)Cl (stereo unspecified)	-10.4%	
CCCC[N+]1(C)[C@@H]2CC(OC(=O)[C@H](CO)c3ccccc3)C[C@H]1[C@@H]1O[C@@H]12 (stereo partly specified)	10.2% [at 35.3 µM]	
CC(C)OC(=O)Cc1ccccc1	6.78%	
C=CCSSCC=C	-6.56%	
CCCC1CCCCN1 (stereo unspecified)	1.03% [at 35.3 µM]	
c1ccc2c(c1)-c1cccc3cccc-2c13		inactive
CN1CC[C@]23c4c5ccc(O)c4O[C@H]2[C@@H](O)CC[C@H]3[C@H]1C5	-3.06%	
C[C@@H]1C[C@@H]([C@H](O)CC2CC(=O)NC(=O)C2)C(=O)[C@@H](C)C1		inactive
C=CCN1C[C@H](C)N([C@H](c2ccc(C(=O)N(CC)CC)cc2)c2cccc(OC)c2)C[C@H]1C	-11.9% [at 35.3 µM]	
CNC(=O)Oc1cccc(N=CN(C)C)c1	0.174%	
C=CCOCC1CO1 (stereo unspecified)	-0.627%	
CN1C[C@H](C(=O)N[C@]2(C)O[C@@]3(O)[C@@H]4CCCN4C(=O)[C@H](Cc4ccccc4)N3C2=O)C=C2c3cccc4[nH]cc(c34)C[C@H]21		inactive
NC(=O)CF	-0.659%	
C[C@H]1[C@@H]2Cc3ccc(O)cc3[C@@]1(C)CCN2C	0.504% [at 200 µM]	

SMILES	activity change, negative = cytotoxicity	Potency
CCOC(C(=O)OCCN(C)C)(c1ccccc1)c1ccccc1	-2.3% [at 35.3 µM]	
Oc1cccc(Cl)c1	4.02%	
Nc1ccc2c(c1)Cc1ccccc1-2	6.01%	
CCCSP(=S)(OCC)Oc1ccc(SC)cc1 (stereo unspecified)	2.85%	
CCOc1cccc(C2(N3CCN(c4ccccc4)CC3)CCC(C)CC2)c1 (stereo unspecified)	-3.45%	
O=C(NC(=O)c1cc(F)c(F)cc1Cl)Nc1cc(F)ccc1N1CCC(C(=O)O)CC1	4.52% [at 35.3 µM]	
O=C(O)C(Cl)(Cl)Br	1.04%	
O=CC=O	1.39%	
CC(C)(C#N)C(C)(C)C#N	0.661%	
N#CC(C#N)=Cc1ccc(O)c(O)c1	-0.966% [at 35.3 µM]	
O=C(Cc1ccccc1)c1ccccc1	-20.7%	
O=C1CC[C@@]2(O)[C@H]3Cc4ccc(O)c5c4[C@@]2(CCN3CC2CC2)[C@H]1O5	-14.4% [at 35.3 µM]	
O=C(O)COc1cc(Cl)c(Cl)cc1Cl		inactive
OCCCl	12.9%	
CCCCNC(=O)OCC#CI	-23.4%	

Test system: not listed separately
Assay: qHTS assay to identify small molecule agonists of the TGF-beta/Smad signaling pathway (AID 1346859; active means well fitted activation curve with a large enough effect in the signal ratio in the repeat runs, not every such curve was filed as active; the % refers to the signal ratio)
Details: SBE-bla HEK293T, TGF-beta/Smad beta-lactamase reporter, 5 h; series mostly up to 76.8 µM; activation: at the top concentration
Method in brief: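 Screening used HEK 293T SBE-bla cells at 4,000/well. Test agents: 5 hr, 37 C. Detection: FRET substrate, 2 hr RT, then excitation 405 nm with emissions at 460 and 530 nm.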

SMILES	activation	outcome
O=C(Cl)OCCOCCOC(=O)Cl	1.56%	
COc1ccc(C(O)(c2cncnc2)C2CC2)cc1 (stereo unspecified)	-2.95%	
CC(=O)OC(c1ccccc1)C(Cl)(Cl)Cl (stereo unspecified)	0.24%	
CCCC[N+]1(C)[C@@H]2CC(OC(=O)[C@H](CO)c3ccccc3)C[C@H]1[C@@H]1O[C@@H]12 (stereo partly specified)	5.5% [at 35.3 µM]	
O=C(N/N=C/c1ccc([N+](=O)[O-])o1)c1cc([N+](=O)[O-])cc([N+](=O)[O-])c1O	-4.95% [at 35.3 µM]	
CC(C)OC(=O)Cc1ccccc1	0.394%	
C=CCSSCC=C	0.522%	
CCCC1CCCCN1 (stereo unspecified)	4.02% [at 35.3 µM]	
c1ccc2c(c1)-c1cccc3cccc-2c13		inactive
CN1CC[C@]23c4c5ccc(O)c4O[C@H]2[C@@H](O)CC[C@H]3[C@H]1C5	-0.607%	
C[C@@H]1C[C@@H]([C@H](O)CC2CC(=O)NC(=O)C2)C(=O)[C@@H](C)C1		inactive
CNC(=O)Oc1cccc(N=CN(C)C)c1	-2.96%	
O=C(NCNC(=O)NC1C(=O)NC(=O)N1CO)NC1C(=O)NC(=O)N1CO (stereo unspecified)	0.653%	
COCc1cnc(C2=NC(C)(C(C)C)C(=O)N2)c(C(=O)O)c1 (stereo unspecified)	0.209%	
C=CCOCC1CO1 (stereo unspecified)	0.481%	
CCC1(C2=NCCN2)Cc2ccccc2O1 (stereo unspecified)	1.8% [at 35.3 µM]	
CN1C[C@H](C(=O)N[C@]2(C)O[C@@]3(O)[C@@H]4CCCN4C(=O)[C@H](Cc4ccccc4)N3C2=O)C=C2c3cccc4[nH]cc(c34)C[C@H]21		inactive
NC(=O)CF	1.01%	

SMILES	activation	outcome
C[C@H]1[C@@H]2Cc3ccc(O)cc3[C@@]1(C)CCN2C	0.615% [at 200 µM]	
CCOC(C(=O)OCCN(C)C)(c1ccccc1)c1ccccc1	0.0831% [at 35.3 µM]	
Oc1cccc(Cl)c1	-2.26%	
Nc1ccc2c(c1)Cc1ccccc1-2	-2.78%	
CCCSP(=S)(OCC)Oc1ccc(SC)cc1 (stereo unspecified)	0.283%	
CCOc1cccc(C2(N3CCN(c4ccccc4)CC3)CCC(C)CC2)c1 (stereo unspecified)	0.0161%	
O=C(NC(=O)c1cc(F)c(F)cc1Cl)Nc1cc(F)ccc1N1CCC(C(=O)O)CC1	-6.34% [at 35.3 µM]	
CN1CC[C@]23c4c5ccc(O)c4O[C@H]2[C@@H](O)C=C[C@H]3[C@H]1C5	-0.685%	
O=C(O)C(Cl)(Cl)Br	3.5%	
O=CC=O	-4.18%	
CCOC(=O)c1cncn1C(C)c1ccccc1 (stereo unspecified)	1.56% [at 35.3 µM]	
CC(C)(C#N)C(C)(C)C#N	0.809%	
N#CC(C#N)=Cc1ccc(O)c(O)c1	0.159% [at 35.3 µM]	
O=C(Cc1ccccc1)c1ccccc1	0.949%	
O=C1CC[C@@]2(O)[C@H]3Cc4ccc(O)c5c4[C@@]2(CCN3CC2CC2)[C@H]1O5	3.95% [at 35.3 µM]	
CC[N+]1(CCOC(=O)C(O)(c2ccccc2)c2ccccc2)CCCCC1	-0.0633% [at 35.3 µM]	
OCCCl	0.58%	
CCCCNC(=O)OCC#CI	8.78%	

Biological target: Thyrotropin-releasing hormone receptor (Homo sapiens) (UniProt P34981)
Assay: qHTS assay to identify small molecule antagonists of the thyrotropin-releasing hormone receptor (TRHR) signaling pathway (AID 1346877; active means well fitted inhibition curve with a large enough effect in the repeat runs, not every such curve was filed as active)
Details: TRHR-HEK293, TRH-induced calcium fluorescence, antagonist mode; series mostly up to 51.3 µM; activity, negative = inhibition: at the top concentration
Method in brief: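 Calcium signal in dye-loaded TRHR/HEK293 cells; compounds added 5 min before TRH (1 nM final); fluorescence monitored 3 min at 1 s steps.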

Chain of Thyrotropin-releasing hormone receptor (Homo sapiens) (P34981 whole entry, looked up): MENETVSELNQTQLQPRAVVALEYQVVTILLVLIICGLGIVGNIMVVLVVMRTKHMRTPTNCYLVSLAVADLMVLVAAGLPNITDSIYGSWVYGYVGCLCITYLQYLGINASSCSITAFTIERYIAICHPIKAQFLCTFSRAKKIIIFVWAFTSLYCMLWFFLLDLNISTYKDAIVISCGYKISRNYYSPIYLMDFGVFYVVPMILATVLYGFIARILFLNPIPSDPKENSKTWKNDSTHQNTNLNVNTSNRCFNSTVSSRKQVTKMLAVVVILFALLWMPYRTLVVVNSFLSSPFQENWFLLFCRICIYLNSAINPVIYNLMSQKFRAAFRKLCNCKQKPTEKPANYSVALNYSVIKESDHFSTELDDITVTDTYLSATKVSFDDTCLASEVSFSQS

SMILES	activity, negative = inhibition	Potency
COc1ccc(C(O)(c2cncnc2)C2CC2)cc1 (stereo unspecified)	-0.533%	
CCCC[N+]1(C)[C@@H]2CC(OC(=O)[C@H](CO)c3ccccc3)C[C@H]1[C@@H]1O[C@@H]12 (stereo partly specified)	0.0665% [at 23.6 µM]	
O=C(N/N=C/c1ccc([N+](=O)[O-])o1)c1cc([N+](=O)[O-])cc([N+](=O)[O-])c1O	1.66% [at 23.6 µM]	
CC(C)OC(=O)Cc1ccccc1	2.03%	
C=CCSSCC=C	-4.05%	
CCCC1CCCCN1 (stereo unspecified)	-2.63% [at 23.6 µM]	
CN1CC[C@]23c4c5ccc(O)c4O[C@H]2[C@@H](O)CC[C@H]3[C@H]1C5	1.83%	
C[C@@H]1C[C@@H]([C@H](O)CC2CC(=O)NC(=O)C2)C(=O)[C@@H](C)C1		inactive
C=CCN1C[C@H](C)N([C@H](c2ccc(C(=O)N(CC)CC)cc2)c2cccc(OC)c2)C[C@H]1C	-1.5% [at 23.6 µM]	
CNC(=O)Oc1cccc(N=CN(C)C)c1	0.191%	
O=C(NCNC(=O)NC1C(=O)NC(=O)N1CO)NC1C(=O)NC(=O)N1CO (stereo unspecified)	4.71%	
COCc1cnc(C2=NC(C)(C(C)C)C(=O)N2)c(C(=O)O)c1 (stereo unspecified)	0.158%	
C=CCOCC1CO1 (stereo unspecified)	-2.05%	
CCC1(C2=NCCN2)Cc2ccccc2O1 (stereo unspecified)	-4.4% [at 23.6 µM]	
Cc1cccc(C)c1NC1=NCCCS1	1.29% [at 23.6 µM]	
CN1C[C@H](C(=O)N[C@]2(C)O[C@@]3(O)[C@@H]4CCCN4C(=O)[C@H](Cc4ccccc4)N3C2=O)C=C2c3cccc4[nH]cc(c34)C[C@H]21		inactive
NC(=O)CF	1.68%	
C[C@H]1[C@@H]2Cc3ccc(O)cc3[C@@]1(C)CCN2C	3.38% [at 133 µM]	
CCOC(C(=O)OCCN(C)C)(c1ccccc1)c1ccccc1	-0.234% [at 23.6 µM]	
Oc1cccc(Cl)c1	3.47%	
Nc1ccc2c(c1)Cc1ccccc1-2	-0.398%	
CCOc1cccc(C2(N3CCN(c4ccccc4)CC3)CCC(C)CC2)c1 (stereo unspecified)	2.09%	
O=C(NC(=O)c1cc(F)c(F)cc1Cl)Nc1cc(F)ccc1N1CCC(C(=O)O)CC1	3.14% [at 23.6 µM]	
CN1CC[C@]23c4c5ccc(O)c4O[C@H]2[C@@H](O)C=C[C@H]3[C@H]1C5	2.97%	
O=C(O)C(Cl)(Cl)Br	8.23%	
N#CC(C#N)=Cc1ccc(O)c(O)c1	-4.49% [at 23.6 µM]	
O=C(Cc1ccccc1)c1ccccc1	1.72%	
O=C1CC[C@@]2(O)[C@H]3Cc4ccc(O)c5c4[C@@]2(CCN3CC2CC2)[C@H]1O5	-3.14% [at 23.6 µM]	
CCCCNC(=O)OCC#CI	-17.8%	
